# Laboratory results from PubChem BioAssay (NCATS).
# Results filed as inconclusive are left out. Active and inactive are the calls of the source. The call rests on the fitted dose curve; in most records, active means well fitted inhibition curve with a large enough effect; inconclusive means small, poorly fitted or top-dose-only effect; inactive means no such curve, though single readings can be large or run the other way.
# Assay: qHTS Screen of the MIPE 4.0 Collection Against Ewings Sarcoma (RDES) (AID 1259252); further: nearly all actives have a fitted effect of over 35% in size
# Conditions: RD-ES Ewing sarcoma viability, CellTiter-Glo, 48 h; series mostly up to 45.8 µM
# Method in brief: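 Viability screen: 48 h incubation at 37C, 95% humidity, 5% CO2 with serially titrated compound, followed by CellTiter-Glo readout.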
# Potency means the concentration at half of the fitted maximal effect.
row,Compound,Potency
1,Cc1cnc(CNC(=O)c2c(=O)c3ccc(N4CCCN(C)CC4)nc3n3c2sc2ccccc23)cn1,7.24 µM (active)
2,CCC[C@H](N[C@@H](C)C(=O)N1[C@@H]2CCCC[C@H]2C[C@H]1C(=O)O)C(=O)OCC,inactive
3,CCn1c(-c2nonc2N)nc2cncc(CNC3CCNCC3)c21,11.8 µM (active)
4,Cn1c(=O)c(-c2c(Cl)cccc2Cl)cc2cnc(Nc3cccc(C(=O)O)c3)nc21,0.0662 µM (active)
5,O=C1NC(=O)C(c2cnc3ccccn23)=C1c1cn2c3c(cccc13)CN(C(=O)N1CCOCC1)CC2,5.26 µM (active)
6,Cc1c(-c2cccc3c(CCCOc4cccc5ccccc45)c(C(=O)O)n(Cc4cccnc4)c23)c(COc2ccc(N3CCN([S+](=O)([O-])N(C)C)CC3)cc2)nn1C,16.6 µM (active)
7,O=C(Nc1cccc(C(F)(F)F)c1)Nc1cc(S(=O)(=O)NC2CC2)ccc1-c1ccsc1,20.9 µM (active)
8,CC(=O)NCCC(=O)N[C@@H](CCC(N)=O)C(=O)N[C@@H](CO)C(=O)N[C@@H](CCC(N)=O)C(=O)N[C@@H](CCC(N)=O)C(=O)N[C@H](C(=O)N[C@@H](Cc1ccccc1)C(=O)N[C@]1(C)CCCCCCC=CCCC[C@@](C)(C(=O)N[C@@H](CCC(N)=O)C(=O)N[C@@H](CC(N)=O)C(N)=O)NC(=O)[C@H](CC(C)C)NC(=O)[C@H](CC(C)C)NC(=O)[C@@H](CCCNC(=N)N)NC(=O)[C@H](Cc2c[nH]c3ccccc23)NC(=O)[C@H](CC(C)C)NC(=O)[C@H](CC(N)=O)NC1=O)[C@H](C)O,18.7 µM (active)
9,C=C1c2cccc(O)c2C(O)=C2C(=O)[C@@]3(O)C(O)=C(C(N)=O)C(=O)[C@@H](N(C)C)[C@@H]3[C@@H](O)[C@H]12,20.9 µM (active)
10,C[C@@]1(c2cc(-c3cncnc3)c(F)cc2F)CCSC(N)=N1,inactive
11,Cc1cc(CS(=O)(=O)c2ccccc2)cc(OCc2ccc(CN3CCC[C@H]3CO)cc2)c1,20.9 µM (active)
12,O=C1Nc2ccc(I)cc2C1=Cc1cc(Br)c(O)c(Br)c1,18.7 µM (active)
13,CCc1cccc(CC)c1NC(=O)N1Cc2[nH]nc(NC(=O)c3ccc(N4CCN(C)CC4)cc3)c2C1,5.9 µM (active)
14,Nc1[nH]nc2nnc(-c3c(-c4ccccc4)nn4ccccc34)cc12,5.9 µM (active)
15,Cc1nc(NC(=O)N2CCC[C@@H]2C(N)=O)sc1-c1csc(C(C)(C)C)n1,5.26 µM (active)
16,CCCCc1ccc(NS(=O)(=O)c2ccc(C)c(C(=O)N3CCN(c4cccc(C)c4C)CC3)c2)cc1,inactive
17,CCNC(=O)c1noc(-c2cc(C(C)C)c(O)cc2O)c1-c1ccc(CN2CCOCC2)cc1,0.105 µM (active)
18,N#CC1(c2cccc(C(=O)Nc3cc(Oc4ccc5nc(NC(=O)C6CC6)sc5n4)ccc3F)c2Cl)CC1,16.6 µM (active)
19,CC1C(=O)OC2C(O)C34C5CC(C(C)(C)C)C36C(OC(=O)C6O)OC4(C(=O)O5)C12O (configuration not stated),13.2 µM (active)

row,Compound,Potency
1,CN(C)CCOc1ccc(C(=C(CCCl)c2ccccc2)c2ccccc2)cc1,1.66 µM (active)
2,COc1ccc(-c2cc(=O)c3c(O)cc(O[C@@H]4O[C@H](CO[C@@H]5O[C@@H](C)[C@H](O)[C@@H](O)[C@@H]5O)[C@@H](O)[C@H](O)[C@@H]4O)cc3o2)cc1O,18.7 µM (active)
3,CCCCC(C)(C)[C@H](O)C=C[C@H]1[C@H](O)CC(=O)[C@H]1CC=CCCCC(=O)O,inactive
4,CC1(COc2ccc3c(c2)ncn3-c2ccc3cccc(N4CCC(N)CC4)c3n2)COC1,inactive
5,O=C(NCCCCN1CCOCC1)c1cc2ccccc2o1,inactive
6,CC(=O)O[C@]1(C(C)=O)CC[C@H]2[C@@H]3C=C(Cl)C4=CC(=O)[C@@H]5C[C@H]5[C@]4(C)[C@@H]3CC[C@@]21C,9.35 µM (active)
7,CCC[C@H](Nc1nc(-c2ccc(NC(=O)NCC)c(OC)c2)ncc1C)c1cccnc1,0.0093 µM (active)
8,COc1cc2nc(-c3cc(F)ccc3O)nc(N[C@@H]3CNC[C@@H]3C(C)(C)O)c2cc1OC,23.5 µM (active)
9,O=C(Nc1cccc2c(=O)cc(-c3nn[nH]n3)oc12)c1ccc(OCCCCc2ccccc2)cc1,16.6 µM (active)
10,CC[C@H](C=C[C@@H](C)[C@H]1CC[C@H]2[C@@H]3CC=C4C[C@@H](O)CC[C@]4(C)[C@@H]3CC[C@]12C)C(C)C,inactive
11,CN1CCC(COc2cnc(-c3cccc(Cn4nc(-c5cccc(C#N)c5)ccc4=O)c3)nc2)CC1,7.43 µM (active)
12,CC(C)Oc1cc(Nc2nc(N[C@@H](C)c3ccc(F)cn3)ncc2Cl)[nH]n1,16.6 µM (active)
13,CC[C@]1(O)C[C@H]2CN(CCC3=c4ccccc4=N[C]3[C@@](C(=O)OC)(c3cc4c(cc3OC)N(C)[C@H]3[C@@](O)(C(N)=O)[C@H](O)[C@]5(CC)C=CCN6CC[C@]43[C@@H]65)C2)C1,0.0033 µM (active)
14,CCOC(=O)N1CCN([N+]([O-])=NOc2cc(ON=[N+]([O-])N3CCN(C(=O)OCC)CC3)c([N+](=O)[O-])cc2[N+](=O)[O-])CC1,inactive
15,CCOC(=O)[C@H](CCc1ccccc1)N[C@@H](C)C(=O)N1CCCC1C(=O)O (some centres not stated),20.9 µM (active)
16,Cc1ccc(NC(=O)Nc2cc(C(F)(F)F)ccc2F)cc1Nc1ccc2c(c1)NC(=O)C2=Cc1ccc[nH]1,23.5 µM (active)
17,C=C[C@@H]1CN2CCC1C[C@@H]2C(O)c1ccnc2ccc(OC)cc12 (some centres not stated),3.72 µM (active)
18,CN1CCN2c3ncccc3Cc3ccccc3C2C1 (configuration not stated),inactive
